In PubChem BioAssay one finds inhibition, activation and activation (reported as inhibition) data, which are given here for 17 compounds.

Experiment [1] can be described thus: STAT3 reporter inhibitors, retest of hits, confirmation, U3A cells, luciferase, luminescence (AID 1265;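 active = inhibition above the hit cutoff computed for the primary STAT3 screen, cut at about 44% in these data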;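 also: 0% = IL-6 plus DMSO and 100% = IL-6 plus nifuroxazide control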). The following applies: IL-6 STAT3 luciferase reporter, at 5.7 µM, stronger effect = higher value, cell line lacks STAT1. (In general: In a reporter assay the amount or activity of a reporter protein is the signal.)
A short description of experiment [2]: NF-kB reporter inhibitors in human cells, confirmation, counter-screen for STAT3 inhibitor project, cell-based, HEK293T, luciferase, TNF-alpha stimulus (AID 1308;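 active = inhibition above the mean of solvent-only control wells plus 3 SD, cutoff set per campaign, cut at about 13% in these data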;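 also: 0% = TNF-alpha with DMSO and 100% = TNF-alpha with MG high control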). The following applies: TNF-alpha induced, at 5.7 µM, stronger effect = higher value. On the technique in general: The purpose of a counterscreen is to sort out artefacts and off-target activity.
Experiment [3] is described as follows: STAT1 reporter inhibitors, IFN-gamma induced, confirmation, counter-screen for STAT3 inhibitor project, cell-based, NIH 3T3, luciferase luminescence (AID 1317;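 active = inhibition above the mean plus 3 SD of solvent-only control wells, limit set per screening run, cut at about 16% in these data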;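 also: 0% = DMSO with IFN-gamma and 100% = nifuroxazide control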). The note with it: NIH 3T3 STAT1-luciferase reporter, at 5.7 µM, stronger effect = higher value.
A short description of experiment [4]: Gal4-VP16 luciferase reporter inhibitors, counter-screen for COUP-TFII antagonist project, cell-based, luminescence, HEK293 (AID 687007; in the data active = inhibition above about 13%). The following applies: at 8.5 µM, stronger effect = higher value.
Experiment [5] has as its target COUP transcription factor 2 (Homo sapiens) (UniProt P24468). The experiment is described as follows: NR2F2 transcriptional activity inhibitors, confirmation, cell-based, luciferase reporter, HEK293, triplicate (AID 687008;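 active = mean inhibition over three repeats above a set limit taken from the earlier primary screen, cut at about 38% in these data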;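 also: 100% = cells given the luciferase reporter alone without the COUP-TF2 vector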). The following applies: HEK293 NGFI-A luciferase reporter, luminescence; at 8.5 µM; stronger effect = higher value.
Experiment [6] has as its target Peroxisome proliferator-activated receptor gamma (Homo sapiens) (UniProt P37231). The experiment is described as follows: agonists of PPARgamma SRC-2 coactivator recruitment, confirmation, biochemical, HTS (AID 1297; in the data active = activation above about 22%;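 also: 0% = vehicle alone and 100% = reference agonist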). The note with it: biochemical SRC-2 recruitment by PPARgamma; at 8 µM; stronger effect = higher value.
Experiment [7] has the same target. The experiment is described as follows: PPARgamma agonists recruiting SRC-1 coactivator, confirmation, biochemical (AID 1300).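 Also: 0% = vehicle wells and 100% = reference agonist.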 The following applies: PPARgamma–SRC-1 coactivator recruitment biochemical assay; at 8 µM; stronger effect = higher value.
For experiment [8], the target named is Peroxisome proliferator-activated receptor gamma (Homo sapiens) + Nuclear receptor coactivator 3 (Homo sapiens) (UniProt P37231+Q9Y6Q9). The experiment is described as follows: PPARgamma-driven SRC-3 coactivator recruitment agonists, confirmation, biochemical (AID 1301; in the data active = activation above about 24%;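 also: 0% = vehicle wells and 100% = reference agonist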). The following applies: biochemical PPARgamma-SRC-3 coactivator recruitment, agonist mode; at 8 µM; stronger effect = higher value.
Sequence of Peroxisome proliferator-activated receptor gamma (Homo sapiens) + Nuclear receptor coactivator 3 (Homo sapiens) (P37231 whole entry, looked up): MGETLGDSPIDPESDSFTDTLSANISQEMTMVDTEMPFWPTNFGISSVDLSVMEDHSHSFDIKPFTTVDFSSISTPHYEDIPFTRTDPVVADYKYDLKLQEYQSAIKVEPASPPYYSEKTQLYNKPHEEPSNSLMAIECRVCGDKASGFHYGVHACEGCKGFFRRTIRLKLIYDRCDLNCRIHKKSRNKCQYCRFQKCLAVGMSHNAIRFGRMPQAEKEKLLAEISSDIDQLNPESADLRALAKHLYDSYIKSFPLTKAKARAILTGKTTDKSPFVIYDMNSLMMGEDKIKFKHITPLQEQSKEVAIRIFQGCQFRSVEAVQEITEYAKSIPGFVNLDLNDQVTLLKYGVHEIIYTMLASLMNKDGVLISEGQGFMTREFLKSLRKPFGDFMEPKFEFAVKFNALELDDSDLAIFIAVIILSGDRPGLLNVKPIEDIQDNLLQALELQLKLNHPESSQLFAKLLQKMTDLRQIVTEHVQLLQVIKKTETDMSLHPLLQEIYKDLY
Sequence of Peroxisome proliferator-activated receptor gamma (Homo sapiens) + Nuclear receptor coactivator 3 (Homo sapiens) (Q9Y6Q9 whole entry, looked up): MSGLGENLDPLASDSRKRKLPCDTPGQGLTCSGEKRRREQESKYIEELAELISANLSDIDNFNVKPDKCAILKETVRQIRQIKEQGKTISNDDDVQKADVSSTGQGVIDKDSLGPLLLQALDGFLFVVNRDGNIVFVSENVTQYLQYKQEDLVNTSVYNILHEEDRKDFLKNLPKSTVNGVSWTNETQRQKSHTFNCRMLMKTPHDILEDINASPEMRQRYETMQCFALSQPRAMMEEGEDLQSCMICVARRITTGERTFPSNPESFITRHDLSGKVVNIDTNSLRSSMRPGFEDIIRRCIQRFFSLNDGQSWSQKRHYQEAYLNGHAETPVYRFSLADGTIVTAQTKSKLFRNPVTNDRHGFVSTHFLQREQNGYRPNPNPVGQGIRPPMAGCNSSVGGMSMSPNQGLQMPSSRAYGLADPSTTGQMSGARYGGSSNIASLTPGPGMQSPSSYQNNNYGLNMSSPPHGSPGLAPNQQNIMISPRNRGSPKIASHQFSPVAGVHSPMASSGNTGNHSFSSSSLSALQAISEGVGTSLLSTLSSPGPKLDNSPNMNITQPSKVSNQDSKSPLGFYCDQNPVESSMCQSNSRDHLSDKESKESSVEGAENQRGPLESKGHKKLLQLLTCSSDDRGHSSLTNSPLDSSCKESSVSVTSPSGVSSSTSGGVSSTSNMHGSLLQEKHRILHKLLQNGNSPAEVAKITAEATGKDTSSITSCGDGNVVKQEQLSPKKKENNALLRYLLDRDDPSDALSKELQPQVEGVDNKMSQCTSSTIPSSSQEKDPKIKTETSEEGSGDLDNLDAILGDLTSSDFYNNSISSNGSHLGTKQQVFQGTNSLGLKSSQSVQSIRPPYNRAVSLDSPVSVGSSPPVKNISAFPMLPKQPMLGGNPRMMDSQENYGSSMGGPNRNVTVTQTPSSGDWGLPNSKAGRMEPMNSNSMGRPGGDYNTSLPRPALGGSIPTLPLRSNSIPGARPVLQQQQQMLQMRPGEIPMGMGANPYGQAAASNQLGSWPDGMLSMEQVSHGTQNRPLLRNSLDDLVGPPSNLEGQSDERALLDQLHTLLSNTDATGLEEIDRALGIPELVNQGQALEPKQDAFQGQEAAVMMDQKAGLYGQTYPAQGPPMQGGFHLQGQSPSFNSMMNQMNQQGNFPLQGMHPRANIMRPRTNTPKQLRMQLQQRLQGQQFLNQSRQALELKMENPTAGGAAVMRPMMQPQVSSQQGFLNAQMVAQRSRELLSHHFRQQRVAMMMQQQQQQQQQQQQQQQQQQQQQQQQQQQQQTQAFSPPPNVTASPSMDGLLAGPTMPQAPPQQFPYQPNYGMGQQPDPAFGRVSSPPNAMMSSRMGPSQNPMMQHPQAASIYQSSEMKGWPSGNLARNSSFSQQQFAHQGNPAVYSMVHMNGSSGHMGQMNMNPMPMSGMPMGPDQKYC

Experiment [9] concerns Fam108b (Abhd17b) serine hydrolase [Mus musculus]. The experiment is described as follows: mouse Fam108b serine hydrolase inhibitors, confirmation, counter-screen for RBBP9 inhibitor project, biochemical, fluorescence polarization, triplicate (AID 1978;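 active = inhibition above a limit from the primary screen, the mean over all compounds plus 3 SD, cut at about 19% in these data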;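 also: 0% = median of active Fam108b wells and 100% = catalytically dead S170A mutant; inhibitors free the probe so polarization falls as inhibition rises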). The following applies: recombinant Fam108b, FP-Rh probe fluorescence polarization; at 9.51 µM; stronger effect = higher value.
Experiment [10] addresses Bcl-2-like protein 1 (Homo sapiens) (UniProt Q07817). The experiment is described as follows: Bcl-xL inhibitors blocking Bim BH3 binding, confirmation, counter-screen for MCL1 inhibitor project, biochemical, fluorescence polarization (AID 2166;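 active = inhibition above a cutoff equal to the mean inhibition of all tested compounds plus 3 SD, cut at about 30% in these data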). The following applies: GST-Bcl-xL / FITC-Bim BH3 peptide FP binding; at 10.9 µM; stronger effect = higher value.
Experiment [11] concerns the target Induced myeloid leukemia cell differentiation protein Mcl-1 (Homo sapiens) (UniProt Q07820). The experiment is described as follows: inhibitors of MCL1 binding to BIM-BH3, confirmation, biochemical, fluorescence polarization, triplicate (AID 2168;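 active = inhibition above the average of all tested compounds plus 3 SD, cut at about 40% in these data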;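 also: 0% = DMSO wells and 100% = unlabeled Bim-BH3 control peptide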). The note with it: GST-MCL1 / FITC-Bim-BH3 fluorescence polarization; at 10.9 µM; stronger effect = higher value.
Experiment [12] addresses Protein-arginine deiminase type-4 (Homo sapiens) (UniProt Q9UM07). The experiment is described as follows: human PAD4 inhibitors, confirmation, biochemical, fluorescence polarization (AID 488796;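 active = mean inhibition across replicates above the hit cutoff set by the earlier primary screen, cut at about 15% in these data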;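 also: inhibitors block active-site labeling by the probe so polarization falls; 0% = PAD4 with probe and DMSO and 100% = probe without PAD4 enzyme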). The note with it: recombinant PAD4, RCA probe fluorescence polarization; at 6.36 µM; stronger effect = higher value.
Experiment [13] has as its target Serine protease HTRA1 (Homo sapiens) (UniProt Q92743). The experiment is described as follows: HTRA1 protease inhibitors, retest, confirmation, biochemical, fluorescence polarization (AID 540248;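 active = mean inhibition over three repeats above a set limit taken from the earlier primary screen, cut at about 37% in these data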;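 also: 0% = HTRA1 with DMSO and 100% = wells lacking HTRA1; inhibitors block probe binding so polarization drops and inhibition rises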). The note with it: recombinant HTRA1, FP-rhodamine activity-based probe, at 5.96 µM, stronger effect = higher value.
Experiment [14] addresses (Lyso)-N-acylphosphatidylethanolamine lipase (Mus musculus) (UniProt Q8VD66). The experiment is described as follows: ABHD4 inhibitors, retest, confirmation, biochemical, fluorescence polarization, mouse (AID 720658;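 active = mean inhibition across replicates above the hit cutoff set in the primary screen, cut at about 30% in these data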;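 also: 0% = wild-type ABHD4 with DMSO and 100% = catalytically dead S159A mutant with DMSO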). The following applies: purified mABHD4, FP-Rh probe fluorescence polarization; at 8.92 µM; stronger effect = higher value. (In fluorescence polarisation assays a small probe gives low polarisation when free and higher when bound to something large.)

Experiment [15] concerns the target Oxysterols receptor LXR-beta (Homo sapiens) (UniProt P55055). The experiment is described as follows: LXR agonists, Gal4 luciferase reporter, confirmation, counter-screen for hcDAF-12 agonist project, cell-based, luminescence, HEK293, H. contortus campaign (AID 743027;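 active = mean percent activation of the reporter above a cutoff set as the average over tested compounds plus their standard deviation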). The note with it: HEK293 Gal4-LXR tk-luc reporter, 24 h, at 6.8 µM, stronger effect = higher value, normalized: DMSO 0%, positive control 100%.

The subject of experiment [16] is Nuclear hormone receptor DAF-12 (Haemonchus contortus). The experiment is described as follows: H. contortus DAF-12 receptor agonists, confirmation, cell-based, luminescence, HEK293, lit1-tk-luc, triplicate (AID 743032;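 active = mean activation across triplicate tests above the threshold derived from the earlier primary screen, cut at about 5.5% in these data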;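 also: 0% = DMSO only wells and 100% = 3 µM Δ7-dafachronic acid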). The following applies: HEK293 hcDAF-12 lit1-tk-luc reporter, at 6.8 µM, stronger effect = higher value, % of Δ7-dafachronic acid response.
Experiment [17] has as its target Sphingosine 1-phosphate receptor 4 (Homo sapiens) (UniProt O95977). The experiment is described as follows: S1P4 receptor antagonists, human, confirmation, cell-based (AID 1524; in the data active = inhibition above about 30%). The following applies: S1P4-expressing cell line, antagonist mode, reporter read-out; at 4.98 µM; stronger effect = higher value.
The target of experiment [18] is Sphingosine 1-phosphate receptor 1 (Homo sapiens) (UniProt P21453). The experiment is described as follows: S1P1 receptor antagonists, human, counter-screen for S1P4 antagonist project, cell-based (AID 1564; in the data active = inhibition above about 40%;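 also: receptor stimulated with S1P near its EC80; 0% = agonist stimulated wells and 100% = vehicle only wells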). The note with it: cell-based S1P1 antagonist counterscreen, at 4.98 µM, stronger effect = higher value.
Sequence of Sphingosine 1-phosphate receptor 1 (Homo sapiens) (P21453 whole entry, looked up): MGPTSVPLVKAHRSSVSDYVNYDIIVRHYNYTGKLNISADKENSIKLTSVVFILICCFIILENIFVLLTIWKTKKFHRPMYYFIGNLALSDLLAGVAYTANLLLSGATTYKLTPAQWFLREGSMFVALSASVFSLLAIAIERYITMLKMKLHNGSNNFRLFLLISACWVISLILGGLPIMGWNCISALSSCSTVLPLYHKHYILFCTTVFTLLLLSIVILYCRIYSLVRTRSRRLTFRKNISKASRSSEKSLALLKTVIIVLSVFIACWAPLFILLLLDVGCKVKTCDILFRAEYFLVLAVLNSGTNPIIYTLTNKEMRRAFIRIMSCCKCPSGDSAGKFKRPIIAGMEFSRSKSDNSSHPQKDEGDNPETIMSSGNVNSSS
The target of experiment [19] is Photoreceptor-specific nuclear receptor (Homo sapiens) (UniProt Q9Y5X4). The experiment is described as follows: NR2E3 agonists, confirmation, biochemical, TR-FRET (AID 2379). The following applies: cell-free NR2E3 corepressor release, 5 h, at 3.98 µM, stronger effect = higher value.
Sequence of Photoreceptor-specific nuclear receptor (Homo sapiens) (Q9Y5X4 whole entry, looked up): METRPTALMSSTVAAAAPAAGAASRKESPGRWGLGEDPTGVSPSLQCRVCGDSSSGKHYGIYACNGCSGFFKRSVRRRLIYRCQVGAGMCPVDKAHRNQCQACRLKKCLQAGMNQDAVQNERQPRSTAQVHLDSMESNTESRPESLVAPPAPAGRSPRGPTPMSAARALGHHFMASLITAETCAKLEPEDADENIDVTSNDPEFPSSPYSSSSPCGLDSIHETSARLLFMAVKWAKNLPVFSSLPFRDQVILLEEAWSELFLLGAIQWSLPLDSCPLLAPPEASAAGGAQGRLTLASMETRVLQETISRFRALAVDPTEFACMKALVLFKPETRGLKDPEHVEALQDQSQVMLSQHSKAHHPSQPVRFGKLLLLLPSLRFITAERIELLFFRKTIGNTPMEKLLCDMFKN
In experiment [20] the target is Peroxisome proliferator-activated receptor gamma (Homo sapiens) + Nuclear receptor corepressor 2 (Homo sapiens) (UniProt P37231+Q9Y618). The experiment is described as follows: agonists of PPARg-NCOR2 corepressor interaction, counter-screen for NR2E3 agonist project, biochemical, TR-FRET (AID 504787; in the data active = inhibition above about 20%;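 also: 0% = DMSO vehicle and 100% = wells without protein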). The note with it: TR-FRET PPARg-NCOR2 coregulator interaction, at 3.98 µM, stronger effect = higher value.

SMILES strings stand for the structures. This is one part of the list. A number with no mark means an inactive call. Active and inactive are the calls of the source. Rule as the data show it, unless noted: active = activation above about 20%; inactive = the rest.

Sequence of Peroxisome proliferator-activated receptor gamma (Homo sapiens) (P37231 whole entry, looked up): as the sequence (P37231 whole entry, looked up) above
Sequence of Oxysterols receptor LXR-beta (Homo sapiens) (P55055 whole entry, looked up, the tested form may be a part): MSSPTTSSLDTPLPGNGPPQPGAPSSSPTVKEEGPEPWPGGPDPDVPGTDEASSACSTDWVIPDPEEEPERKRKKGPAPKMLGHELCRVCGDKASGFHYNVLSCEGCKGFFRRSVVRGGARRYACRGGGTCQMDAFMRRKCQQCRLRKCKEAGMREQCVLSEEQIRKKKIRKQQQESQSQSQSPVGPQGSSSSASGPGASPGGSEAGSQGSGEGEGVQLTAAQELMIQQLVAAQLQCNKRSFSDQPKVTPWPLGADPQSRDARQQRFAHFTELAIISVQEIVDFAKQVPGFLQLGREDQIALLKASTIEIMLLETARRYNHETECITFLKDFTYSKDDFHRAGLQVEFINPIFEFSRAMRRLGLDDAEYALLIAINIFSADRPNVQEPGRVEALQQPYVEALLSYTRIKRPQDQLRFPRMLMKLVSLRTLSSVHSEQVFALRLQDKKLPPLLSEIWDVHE
Sequence of Protein-arginine deiminase type-4 (Homo sapiens) (Q9UM07 whole entry, looked up): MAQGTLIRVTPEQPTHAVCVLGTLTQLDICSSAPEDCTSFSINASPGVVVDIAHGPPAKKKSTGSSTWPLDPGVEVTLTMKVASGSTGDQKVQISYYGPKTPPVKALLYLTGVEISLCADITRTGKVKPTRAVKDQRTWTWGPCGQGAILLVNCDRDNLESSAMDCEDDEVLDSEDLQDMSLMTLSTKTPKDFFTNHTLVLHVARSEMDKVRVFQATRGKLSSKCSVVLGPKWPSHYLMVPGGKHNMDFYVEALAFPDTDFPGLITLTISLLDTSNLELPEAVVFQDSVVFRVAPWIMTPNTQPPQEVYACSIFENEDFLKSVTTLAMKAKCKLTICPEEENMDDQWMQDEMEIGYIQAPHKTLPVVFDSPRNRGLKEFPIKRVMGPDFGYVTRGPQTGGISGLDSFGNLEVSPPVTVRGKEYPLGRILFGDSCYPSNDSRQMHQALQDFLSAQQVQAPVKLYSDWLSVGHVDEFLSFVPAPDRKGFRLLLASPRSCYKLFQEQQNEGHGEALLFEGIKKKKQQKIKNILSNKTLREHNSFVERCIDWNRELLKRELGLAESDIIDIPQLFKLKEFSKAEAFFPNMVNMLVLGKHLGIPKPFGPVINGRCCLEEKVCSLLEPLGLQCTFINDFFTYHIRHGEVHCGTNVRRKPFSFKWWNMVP
Sequence of Induced myeloid leukemia cell differentiation protein Mcl-1 (Homo sapiens) (Q07820 whole entry, looked up): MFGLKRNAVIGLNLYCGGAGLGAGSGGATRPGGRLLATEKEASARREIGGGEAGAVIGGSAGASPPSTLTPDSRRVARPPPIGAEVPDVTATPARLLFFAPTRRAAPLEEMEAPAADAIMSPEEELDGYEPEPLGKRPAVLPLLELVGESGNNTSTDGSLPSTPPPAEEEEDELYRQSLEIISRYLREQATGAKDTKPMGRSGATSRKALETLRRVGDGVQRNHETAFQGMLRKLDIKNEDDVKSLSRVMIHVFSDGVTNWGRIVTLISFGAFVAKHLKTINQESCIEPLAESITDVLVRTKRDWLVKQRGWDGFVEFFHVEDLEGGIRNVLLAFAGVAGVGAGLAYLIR
Sequence of Bcl-2-like protein 1 (Homo sapiens) (Q07817 whole entry, looked up): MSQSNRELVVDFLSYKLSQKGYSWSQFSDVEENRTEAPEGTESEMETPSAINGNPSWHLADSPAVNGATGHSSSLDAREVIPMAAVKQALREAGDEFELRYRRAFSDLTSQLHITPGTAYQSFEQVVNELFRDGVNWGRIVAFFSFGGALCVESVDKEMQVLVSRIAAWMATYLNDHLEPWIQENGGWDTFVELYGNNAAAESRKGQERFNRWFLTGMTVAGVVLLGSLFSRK

The term inhibition denotes the drop in the measured response relative to a control, in per cent. For the compound `O=C(Nc1nc(-c2ccc3c(c2)OCO3)cs1)c1ccncc1`, the inhibition is 49.5% (active) in experiment [1]; 11.5% in experiment [2]; 6.97% in experiment [3]; -26.7% in experiment [4]; 50.7% (active) in experiment [5].
As for `CCOc1ccc(NC(=O)CSc2ncnc3c2sc2ccccc23)cc1`, the activation in experiment [6] was 46% (active); in experiment [7], 29.5% (active); in experiment [8], 32.6% (active).
The corresponding values for `CCOC(=O)C1CCN(C(=O)CSc2cc(=O)n(C)c3ccccc23)CC1` are 38.9% (active), 22.9% (active) and 24.4% (active).
Take `COC(=O)Cn1cc(C(=O)c2cccs2)c2ccccc21`: the activation in [6] was -2.1%; in experiment [7], 0.95%; in experiment [8], 0.74%.
For the compound `CSc1c(SCc2ccccc2)cnn(Cc2ccccc2)c1=O`, the figures for the activation in experiment [6], in [7] and in experiment [8] were 34.4% (active), 28.5% (active) and 25.9% (active), respectively. The inhibition in experiment [9] is 0.05%; in experiment [10] it was -5.91%; in experiment [11], -3.67%.
Turning to `Nc1ccc(Nc2ccccc2)cc1`, the activation is 10.1% in experiment [6], 5.63% in [7] and 6.91% in experiment [8]. Further, the inhibition in experiment [12] is 6.93%; in [13], 54.5% (active); in [14], 36.4% (active).
Take `CCc1c(-c2ccccc2)nc(N)c(C#N)c1-c1cccs1`: the activation is 11.1% in [6], 13.3% in [7] and 8.84% in [8].
Turning to `CC(=O)n1c(C=Nc2ccccc2)c(O)c2ccccc21`, the activation in experiment [6] was 2.33%; in experiment [7], 0.42%; in experiment [8], 5.23%; in [15], 0.1%; in [16], 4.63%.
`CCN(/N=C/c1ccc(N(C)C)cc1)c1nc2ccccc2[nH]1`: the activation is 9.9% in [6], 6.2% in [7] and 6.08% in experiment [8].
For the compound `Nc1nonc1-c1nc2ccccc2n1Cc1ccc(F)cc1`, the inhibition in [17] is 35.7% (active); in [18], 33%.
Turning to `Cc1cc(N2C(=O)C(=O)/C(=C(/O)c3ccc(Cl)cc3)C2c2cccc(Br)c2)no1` (configuration not stated), the activation is 28.1% (active) in experiment [6], 18.8% in [7] and 14% in experiment [8].
For `COC(=O)c1ccccc1SC1CC(=O)N(c2cccc(C)c2)C1=O` (configuration not stated), the activation in experiment [6] is 0.78%; in experiment [7], -2.36%; in experiment [8] it was 10.9%.
The corresponding values for `Cc1cc(C)c2c(c1)cc(C)c1nnc(SCC(=O)Nc3cc(C)on3)n12` are 18.6%, 17.6% and 12.5%.
Regarding `CC(=O)c1sc2nc(SCC(=O)N3CCCCC3)[nH]c(=O)c2c1C`, the values for the activation in experiment [6], in [7] and in experiment [8] were 27.4% (active), 20.8% (active) and 18.3%, respectively. For the same compound, the activation (reported as inhibition) in experiment [19] is 17.4%. Also, the inhibition in experiment [20] is 21.1% (active).
For `COC(=O)c1[nH]c2ccc(Br)cc2c1NC(=O)Oc1ccccc1`, the activation is 7.14% in experiment [6], 3.71% in experiment [7] and 4.54% in experiment [8].
The corresponding values for `COc1ccc(/C(O)=C2/C(=O)C(=O)N(c3nc(C)c(C)s3)C2c2ccco2)cc1` (configuration not stated) are 21.9% (active), 17.5% and 16.1%.
The corresponding values for `Cn1c(=O)cc(SCC(=O)N2CCCC2)c2cc(Cl)ccc21` are 60.1% (active), 41.1% (active) and 42% (active).
